# From article PMC7862700, “An all-to-all approach to the identification of sequence-specific readers for epigenetic DNA modifications on cytosine”
# Assays:
# Assay in all cases: DAPPL (digital affinity profiling via proximity ligation, sequencing); 10 mM Tris-HCl pH 7.5, 50 mM NaCl, 1 mM DTT, 4% glycerol, room temperature, 30 min; GST-TFs on glutathione beads, 16-mer random dsDNA library, 0.1% formaldehyde crosslink after washing; high values mean tight binding
# FLI1 = biological target: T1, FLI1 (Homo sapiens, UniProt Q01543 1-452); details: protein: recombinant; tags: N-terminal GST; dsDNA, one strand shown
# T1 sequence: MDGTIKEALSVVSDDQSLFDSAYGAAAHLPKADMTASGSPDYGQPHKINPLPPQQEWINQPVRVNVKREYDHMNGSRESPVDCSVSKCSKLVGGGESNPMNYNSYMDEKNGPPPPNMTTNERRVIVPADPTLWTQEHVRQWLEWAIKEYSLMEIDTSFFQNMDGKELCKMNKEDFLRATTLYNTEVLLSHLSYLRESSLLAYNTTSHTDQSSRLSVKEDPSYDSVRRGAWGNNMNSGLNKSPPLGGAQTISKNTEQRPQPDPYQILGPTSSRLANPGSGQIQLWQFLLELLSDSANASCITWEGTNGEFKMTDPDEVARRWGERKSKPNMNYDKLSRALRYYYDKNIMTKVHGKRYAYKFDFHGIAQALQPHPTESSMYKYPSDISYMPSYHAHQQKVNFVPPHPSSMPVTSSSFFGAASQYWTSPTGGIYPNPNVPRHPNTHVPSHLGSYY
# How it was run: (§1)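 After expression in yeast as GST fusions, human transcription factors were bound to glutathione beads, DNA-barcoded and mixed with a tag-only sample. The pools were incubated with 200 nmole of a 16-mer random double-stranded DNA library in Tris/NaCl/DTT/glycerol buffer (30 min, room temperature), washed and crosslinked with 0.1% formaldehyde. Proximity ligation with BsaI/T4 ligase ran for 1 h at 37 °C, before PCR amplification and sequencing on an Illumina NextSeq500. Binding signal is a hexamer's read frequency for a factor divided by its frequency for the tag-only sample.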
# ELK1 = biological target: T2, ELK1 (Homo sapiens, UniProt P19419 1-428); details: protein: recombinant; tags: N-terminal GST; dsDNA, one strand shown
# T2 sequence: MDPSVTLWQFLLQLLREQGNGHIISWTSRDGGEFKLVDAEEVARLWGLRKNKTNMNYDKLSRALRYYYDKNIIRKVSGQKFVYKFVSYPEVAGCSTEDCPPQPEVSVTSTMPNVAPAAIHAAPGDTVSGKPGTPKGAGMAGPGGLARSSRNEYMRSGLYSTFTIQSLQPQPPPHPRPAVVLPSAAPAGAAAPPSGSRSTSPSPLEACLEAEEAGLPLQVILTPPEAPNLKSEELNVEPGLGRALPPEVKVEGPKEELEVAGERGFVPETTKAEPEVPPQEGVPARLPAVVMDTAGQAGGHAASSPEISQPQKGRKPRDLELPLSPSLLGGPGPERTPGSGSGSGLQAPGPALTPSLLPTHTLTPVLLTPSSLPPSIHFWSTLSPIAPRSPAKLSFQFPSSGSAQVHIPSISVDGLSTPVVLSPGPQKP
# How it was run: as §1
# GABPA = biological target: T3, GABPA (Homo sapiens, UniProt Q06546 1-454); details: protein: recombinant; tags: N-terminal GST; dsDNA, one strand shown
# T3 sequence: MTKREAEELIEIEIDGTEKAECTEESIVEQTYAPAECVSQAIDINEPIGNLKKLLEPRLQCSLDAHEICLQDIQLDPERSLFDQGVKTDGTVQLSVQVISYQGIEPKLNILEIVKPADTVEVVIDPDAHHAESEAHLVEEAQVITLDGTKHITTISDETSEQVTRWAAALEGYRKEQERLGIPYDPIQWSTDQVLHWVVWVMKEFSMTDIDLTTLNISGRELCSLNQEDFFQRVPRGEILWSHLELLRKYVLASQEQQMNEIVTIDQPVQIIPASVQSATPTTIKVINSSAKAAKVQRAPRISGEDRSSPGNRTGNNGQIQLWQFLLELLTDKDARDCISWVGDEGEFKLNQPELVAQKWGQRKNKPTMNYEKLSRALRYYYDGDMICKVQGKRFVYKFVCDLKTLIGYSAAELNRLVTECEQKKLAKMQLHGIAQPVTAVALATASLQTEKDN
# How it was run: as §1
# ERG = biological target: T4, ERG (Homo sapiens, UniProt P11308 1-479); details: protein: recombinant; tags: N-terminal GST; dsDNA, one strand shown
# T4 sequence: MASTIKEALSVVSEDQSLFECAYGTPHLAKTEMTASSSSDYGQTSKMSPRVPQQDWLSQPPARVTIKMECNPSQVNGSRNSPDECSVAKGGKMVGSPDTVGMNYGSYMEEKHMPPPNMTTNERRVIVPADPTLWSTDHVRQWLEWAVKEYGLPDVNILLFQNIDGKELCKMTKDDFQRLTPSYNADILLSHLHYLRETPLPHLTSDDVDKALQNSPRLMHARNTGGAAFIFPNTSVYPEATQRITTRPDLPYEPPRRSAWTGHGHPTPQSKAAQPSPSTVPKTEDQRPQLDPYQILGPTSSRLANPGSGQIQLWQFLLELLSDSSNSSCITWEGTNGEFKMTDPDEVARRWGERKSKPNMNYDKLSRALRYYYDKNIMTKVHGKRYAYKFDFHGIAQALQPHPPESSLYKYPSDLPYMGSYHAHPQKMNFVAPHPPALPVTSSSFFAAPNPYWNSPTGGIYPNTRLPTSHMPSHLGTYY
# How it was run: as §1
# ELF1 = ELF1 (Homo sapiens, UniProt P32519 1-619); details: protein: recombinant; tags: N-terminal GST; dsDNA, one strand shown
# Chain of ELF1 (P32519 whole entry): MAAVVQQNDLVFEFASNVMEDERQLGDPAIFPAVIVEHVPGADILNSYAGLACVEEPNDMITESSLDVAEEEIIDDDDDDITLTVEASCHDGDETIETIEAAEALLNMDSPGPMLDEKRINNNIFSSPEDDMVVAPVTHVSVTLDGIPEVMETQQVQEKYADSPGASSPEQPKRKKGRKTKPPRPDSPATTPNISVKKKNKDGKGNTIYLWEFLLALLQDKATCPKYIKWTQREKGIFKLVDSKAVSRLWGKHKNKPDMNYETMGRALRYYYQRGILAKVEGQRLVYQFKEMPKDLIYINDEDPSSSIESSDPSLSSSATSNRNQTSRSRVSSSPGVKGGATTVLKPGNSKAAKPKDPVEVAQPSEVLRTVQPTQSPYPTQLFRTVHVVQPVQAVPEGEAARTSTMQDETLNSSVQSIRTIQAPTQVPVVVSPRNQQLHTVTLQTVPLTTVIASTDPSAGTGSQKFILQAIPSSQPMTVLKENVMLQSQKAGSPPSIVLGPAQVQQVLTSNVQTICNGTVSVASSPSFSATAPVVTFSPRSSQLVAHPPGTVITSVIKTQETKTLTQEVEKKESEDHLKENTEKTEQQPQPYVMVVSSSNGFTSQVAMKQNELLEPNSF
# How it was run: as §1
# EHF = biological target: T5, EHF (Homo sapiens, UniProt Q9NZC4 1-300); details: protein: recombinant; tags: N-terminal GST; dsDNA, one strand shown
# T5 sequence: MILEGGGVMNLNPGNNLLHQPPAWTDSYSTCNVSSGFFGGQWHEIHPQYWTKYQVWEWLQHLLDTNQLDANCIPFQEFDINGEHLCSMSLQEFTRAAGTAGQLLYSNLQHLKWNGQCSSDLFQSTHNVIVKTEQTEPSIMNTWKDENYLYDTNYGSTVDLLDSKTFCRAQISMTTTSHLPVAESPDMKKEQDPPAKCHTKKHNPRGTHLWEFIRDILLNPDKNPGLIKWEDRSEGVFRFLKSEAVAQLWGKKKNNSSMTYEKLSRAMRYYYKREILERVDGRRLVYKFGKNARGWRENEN
# How it was run: as §1
# SPI1 = SPI1 (Homo sapiens, UniProt P17947 1-270); details: protein: recombinant; tags: N-terminal GST; dsDNA, one strand shown
# How it was run: as §1
# SPIB = SPIB (Homo sapiens, UniProt Q01892 1-262); details: protein: recombinant; tags: N-terminal GST; dsDNA, one strand shown
# Chain of SPIB (Q01892 whole entry): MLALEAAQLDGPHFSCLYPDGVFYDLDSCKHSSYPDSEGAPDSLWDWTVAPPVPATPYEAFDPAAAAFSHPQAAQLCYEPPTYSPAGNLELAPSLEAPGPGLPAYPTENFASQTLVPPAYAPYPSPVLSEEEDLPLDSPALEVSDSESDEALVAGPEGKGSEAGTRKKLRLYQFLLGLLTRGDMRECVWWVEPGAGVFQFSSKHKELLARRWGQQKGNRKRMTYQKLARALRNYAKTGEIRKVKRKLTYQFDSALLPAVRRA
# How it was run: as §1
# ELK3 = biological target: T6, ELK3 (Homo sapiens, UniProt P41970 1-407); details: protein: recombinant; tags: N-terminal GST; dsDNA, one strand shown
# T6 sequence: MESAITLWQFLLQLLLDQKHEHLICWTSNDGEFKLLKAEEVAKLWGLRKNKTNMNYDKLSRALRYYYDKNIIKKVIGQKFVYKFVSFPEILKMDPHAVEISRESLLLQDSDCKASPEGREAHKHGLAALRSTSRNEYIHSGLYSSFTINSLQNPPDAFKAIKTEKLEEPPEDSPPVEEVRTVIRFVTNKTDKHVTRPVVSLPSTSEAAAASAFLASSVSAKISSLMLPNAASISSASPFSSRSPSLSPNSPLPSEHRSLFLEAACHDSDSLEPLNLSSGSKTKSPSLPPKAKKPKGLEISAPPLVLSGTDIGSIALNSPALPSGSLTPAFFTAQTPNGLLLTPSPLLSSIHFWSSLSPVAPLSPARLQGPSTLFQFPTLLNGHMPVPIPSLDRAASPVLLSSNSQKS
# How it was run: as §1
# FEV = biological target: T7, FEV (Homo sapiens, UniProt Q99581 1-238); details: protein: recombinant; tags: N-terminal GST; dsDNA, one strand shown
# T7 sequence: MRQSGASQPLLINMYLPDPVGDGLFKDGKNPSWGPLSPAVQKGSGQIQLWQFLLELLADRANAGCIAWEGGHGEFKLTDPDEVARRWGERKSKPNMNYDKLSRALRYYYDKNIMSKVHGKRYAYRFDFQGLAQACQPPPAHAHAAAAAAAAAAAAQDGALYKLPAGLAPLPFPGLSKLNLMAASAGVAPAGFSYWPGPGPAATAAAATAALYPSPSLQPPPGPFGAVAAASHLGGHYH
# How it was run: as §1
# ETV5 = ETV5 (Homo sapiens, UniProt P41161 1-510); details: protein: recombinant; tags: N-terminal GST; dsDNA, one strand shown
# Chain of ETV5 (P41161 whole entry): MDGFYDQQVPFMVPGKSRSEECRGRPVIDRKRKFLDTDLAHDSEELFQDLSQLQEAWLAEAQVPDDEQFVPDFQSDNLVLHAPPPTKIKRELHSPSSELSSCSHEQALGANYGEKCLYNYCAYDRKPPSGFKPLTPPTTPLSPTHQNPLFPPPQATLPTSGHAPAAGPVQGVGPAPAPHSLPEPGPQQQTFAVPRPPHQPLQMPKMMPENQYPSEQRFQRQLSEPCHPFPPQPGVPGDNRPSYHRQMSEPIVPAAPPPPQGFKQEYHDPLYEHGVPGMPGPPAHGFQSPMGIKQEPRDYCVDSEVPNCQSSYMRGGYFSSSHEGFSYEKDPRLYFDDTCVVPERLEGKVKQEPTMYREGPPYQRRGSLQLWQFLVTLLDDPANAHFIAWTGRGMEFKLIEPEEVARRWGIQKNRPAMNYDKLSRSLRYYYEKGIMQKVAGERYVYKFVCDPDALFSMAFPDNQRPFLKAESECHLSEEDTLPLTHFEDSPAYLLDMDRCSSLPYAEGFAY
# How it was run: as §1
# HSF1 = HSF1 (Homo sapiens, UniProt Q00613 1-529); details: protein: recombinant; tags: N-terminal GST; chain copies: 3; dsDNA, one strand shown
# Chain of HSF1 (Q00613 whole entry): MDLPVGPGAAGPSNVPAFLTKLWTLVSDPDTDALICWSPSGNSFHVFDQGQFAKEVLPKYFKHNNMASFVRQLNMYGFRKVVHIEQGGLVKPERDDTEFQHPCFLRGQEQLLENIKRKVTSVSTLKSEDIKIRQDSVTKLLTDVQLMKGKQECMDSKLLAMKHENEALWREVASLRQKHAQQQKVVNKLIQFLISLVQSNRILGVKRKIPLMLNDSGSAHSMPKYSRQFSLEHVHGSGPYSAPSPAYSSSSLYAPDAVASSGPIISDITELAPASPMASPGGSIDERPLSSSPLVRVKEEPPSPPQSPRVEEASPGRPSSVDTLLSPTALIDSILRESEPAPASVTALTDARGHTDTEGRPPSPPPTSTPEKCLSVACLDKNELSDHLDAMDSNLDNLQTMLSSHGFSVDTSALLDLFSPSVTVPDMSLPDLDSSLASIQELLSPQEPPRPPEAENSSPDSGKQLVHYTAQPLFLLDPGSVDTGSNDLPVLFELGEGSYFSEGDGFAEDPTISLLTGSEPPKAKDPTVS
# How it was run: as §1
# SPIC = biological target: T8, SPIC (Homo sapiens, UniProt Q8N5J4 1-248); details: protein: recombinant; tags: N-terminal GST; dsDNA, one strand shown
# T8 sequence: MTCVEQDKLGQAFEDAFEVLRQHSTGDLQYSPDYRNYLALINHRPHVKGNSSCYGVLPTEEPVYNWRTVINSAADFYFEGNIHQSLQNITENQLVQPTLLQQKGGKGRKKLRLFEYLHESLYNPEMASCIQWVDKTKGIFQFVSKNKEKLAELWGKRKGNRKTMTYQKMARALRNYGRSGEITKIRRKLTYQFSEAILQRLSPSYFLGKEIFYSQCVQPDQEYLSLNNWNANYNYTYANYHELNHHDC
# How it was run: as §1
# ELF4 = ELF4 (Homo sapiens, UniProt Q99607 1-663); details: protein: recombinant; tags: N-terminal GST; dsDNA, one strand shown
# Chain of ELF4 (Q99607 whole entry): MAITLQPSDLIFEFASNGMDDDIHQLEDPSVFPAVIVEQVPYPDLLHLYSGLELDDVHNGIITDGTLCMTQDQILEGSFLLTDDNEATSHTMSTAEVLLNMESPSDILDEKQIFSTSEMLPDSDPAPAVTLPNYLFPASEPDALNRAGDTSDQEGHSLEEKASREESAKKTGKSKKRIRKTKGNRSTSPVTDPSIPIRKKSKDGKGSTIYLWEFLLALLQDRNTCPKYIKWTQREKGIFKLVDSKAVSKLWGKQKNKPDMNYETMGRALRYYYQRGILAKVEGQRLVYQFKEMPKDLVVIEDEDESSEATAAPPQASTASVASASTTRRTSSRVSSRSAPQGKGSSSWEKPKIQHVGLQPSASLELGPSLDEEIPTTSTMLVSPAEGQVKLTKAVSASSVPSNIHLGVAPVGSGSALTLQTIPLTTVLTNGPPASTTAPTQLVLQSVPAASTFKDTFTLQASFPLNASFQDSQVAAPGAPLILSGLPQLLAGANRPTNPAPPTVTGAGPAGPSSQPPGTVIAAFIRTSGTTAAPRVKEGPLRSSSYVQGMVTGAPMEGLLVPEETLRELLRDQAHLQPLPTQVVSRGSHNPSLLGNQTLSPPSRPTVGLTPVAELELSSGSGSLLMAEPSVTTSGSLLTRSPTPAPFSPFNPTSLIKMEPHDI
# How it was run: as §1
# ELK4 = biological target: T9, ELK4 (Homo sapiens, UniProt P28324-2 1-405); details: protein: recombinant; tags: N-terminal GST; dsDNA, one strand shown
# T9 sequence: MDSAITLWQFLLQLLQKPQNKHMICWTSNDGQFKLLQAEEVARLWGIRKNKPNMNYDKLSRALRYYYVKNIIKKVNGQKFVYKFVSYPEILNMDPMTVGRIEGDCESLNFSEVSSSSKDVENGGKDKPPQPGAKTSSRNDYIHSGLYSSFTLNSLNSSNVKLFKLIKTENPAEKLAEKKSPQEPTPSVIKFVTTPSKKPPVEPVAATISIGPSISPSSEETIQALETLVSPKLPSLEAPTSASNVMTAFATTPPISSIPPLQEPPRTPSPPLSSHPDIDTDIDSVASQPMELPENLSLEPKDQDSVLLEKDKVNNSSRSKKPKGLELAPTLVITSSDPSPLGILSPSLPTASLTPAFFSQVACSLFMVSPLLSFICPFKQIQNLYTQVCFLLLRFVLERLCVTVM
# How it was run: as §1
# ETV2 = biological target: T10, ETV2 (Homo sapiens, UniProt O00321 1-342); details: protein: recombinant; tags: N-terminal GST; dsDNA, one strand shown
# T10 sequence: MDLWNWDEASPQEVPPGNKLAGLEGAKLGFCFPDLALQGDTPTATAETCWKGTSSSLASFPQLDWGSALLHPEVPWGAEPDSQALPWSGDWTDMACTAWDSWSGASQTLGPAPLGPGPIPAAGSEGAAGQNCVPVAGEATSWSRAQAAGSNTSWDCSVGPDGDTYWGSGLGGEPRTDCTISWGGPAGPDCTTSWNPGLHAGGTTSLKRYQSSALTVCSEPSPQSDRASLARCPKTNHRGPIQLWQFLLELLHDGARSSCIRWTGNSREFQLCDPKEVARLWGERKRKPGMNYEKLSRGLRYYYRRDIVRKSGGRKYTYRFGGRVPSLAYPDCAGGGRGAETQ
# How it was run: as §1
# ELF3 = biological target: T11, ELF3 (Homo sapiens, UniProt P78545 1-371); details: protein: recombinant; tags: N-terminal GST; dsDNA, one strand shown
# T11 sequence: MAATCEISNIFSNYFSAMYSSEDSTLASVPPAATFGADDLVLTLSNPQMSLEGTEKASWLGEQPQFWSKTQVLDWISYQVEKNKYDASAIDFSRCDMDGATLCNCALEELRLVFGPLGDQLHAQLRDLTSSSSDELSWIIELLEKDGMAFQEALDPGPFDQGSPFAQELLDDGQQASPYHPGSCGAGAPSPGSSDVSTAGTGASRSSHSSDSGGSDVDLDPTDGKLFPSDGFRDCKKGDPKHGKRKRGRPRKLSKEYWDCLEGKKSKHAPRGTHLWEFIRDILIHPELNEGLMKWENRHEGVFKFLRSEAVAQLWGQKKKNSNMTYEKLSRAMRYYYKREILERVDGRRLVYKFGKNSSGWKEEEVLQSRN
# How it was run: as §1
# CRX = CRX (Homo sapiens, UniProt O43186 1-299); details: protein: recombinant; tags: N-terminal GST; dsDNA, one strand shown
# Chain of CRX (O43186 whole entry): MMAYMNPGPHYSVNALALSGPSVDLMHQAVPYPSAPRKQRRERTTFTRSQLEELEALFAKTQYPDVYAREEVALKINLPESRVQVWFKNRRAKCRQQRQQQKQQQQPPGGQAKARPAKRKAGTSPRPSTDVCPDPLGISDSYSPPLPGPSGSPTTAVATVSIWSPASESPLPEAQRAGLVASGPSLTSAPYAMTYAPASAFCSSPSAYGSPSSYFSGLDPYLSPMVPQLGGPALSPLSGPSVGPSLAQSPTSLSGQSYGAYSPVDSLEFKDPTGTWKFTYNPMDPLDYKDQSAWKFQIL
# How it was run: as §1
# ETV1 = ETV1 (Homo sapiens, UniProt P50549 1-477); details: protein: recombinant; tags: N-terminal GST; dsDNA, one strand shown
# Chain of ETV1 (P50549 whole entry): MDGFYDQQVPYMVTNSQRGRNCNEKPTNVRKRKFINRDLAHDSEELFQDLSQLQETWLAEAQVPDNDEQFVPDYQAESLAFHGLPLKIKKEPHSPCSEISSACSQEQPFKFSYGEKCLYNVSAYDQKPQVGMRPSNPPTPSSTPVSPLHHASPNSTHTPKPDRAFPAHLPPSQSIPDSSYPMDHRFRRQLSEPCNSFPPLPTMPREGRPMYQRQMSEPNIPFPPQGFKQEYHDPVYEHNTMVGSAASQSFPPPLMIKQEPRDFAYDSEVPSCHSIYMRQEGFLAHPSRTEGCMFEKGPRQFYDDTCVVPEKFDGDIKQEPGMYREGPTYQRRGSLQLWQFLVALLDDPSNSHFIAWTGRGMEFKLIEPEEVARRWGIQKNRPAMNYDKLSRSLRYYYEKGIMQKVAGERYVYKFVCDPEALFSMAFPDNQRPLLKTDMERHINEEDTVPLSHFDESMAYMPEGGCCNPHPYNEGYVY
# How it was run: as §1
sequence,measurement,setting,value
CCTTTA,binding signal,FLI1,"1.36 fold enrichment (6-mer frequency, TF over GST control)"
same,binding signal,ELK1,"1.4 fold enrichment (6-mer frequency, TF over GST control)"
same,binding signal,GABPA,"1.37 fold enrichment (6-mer frequency, TF over GST control)"
same,binding signal,ERG,"1.21 fold enrichment (6-mer frequency, TF over GST control)"
same,binding signal,ELF1,"1.36 fold enrichment (6-mer frequency, TF over GST control)"
same,binding signal,EHF,"1.29 fold enrichment (6-mer frequency, TF over GST control)"
same,binding signal,SPI1,"1.45 fold enrichment (6-mer frequency, TF over GST control)"
same,binding signal,SPIB,"1.3 fold enrichment (6-mer frequency, TF over GST control)"
same,binding signal,ELK3,"1.21 fold enrichment (6-mer frequency, TF over GST control)"
same,binding signal,FEV,"1.3 fold enrichment (6-mer frequency, TF over GST control)"
same,binding signal,ETV5,"1.22 fold enrichment (6-mer frequency, TF over GST control)"
same,binding signal,HSF1,"1.31 fold enrichment (6-mer frequency, TF over GST control)"
same,binding signal,SPIC,"1.32 fold enrichment (6-mer frequency, TF over GST control)"
same,binding signal,ELF4,"1.35 fold enrichment (6-mer frequency, TF over GST control)"
same,binding signal,ELK4,"1.42 fold enrichment (6-mer frequency, TF over GST control)"
same,binding signal,ETV2,"1.34 fold enrichment (6-mer frequency, TF over GST control)"
same,binding signal,ELF3,"1.51 fold enrichment (6-mer frequency, TF over GST control)"
same,binding signal,CRX,"1.57 fold enrichment (6-mer frequency, TF over GST control)"
same,binding signal,ETV1,"1.37 fold enrichment (6-mer frequency, TF over GST control)"
